# Inconclusive results are not listed. A number with no mark means an inactive call. Activity calls are given as the source filed them. Calls follow the shape of the dose curve; as a rule, active = well fitted inhibition curve with a large enough effect; inconclusive = small, poorly fitted or top-dose-only effect; inactive = flat fitted curve, though single readings scatter.
# Tested on: CP237
# Assay: qHTS profiling for inhibitors of Plasmodium falciparum proliferation (AID 504749); also: nearly all actives have a fitted effect of over 60% in size;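 as to activity, negative = inhibition: 0% = DMSO vehicle and full inhibition = artemisinin control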
# Settings: P. falciparum in erythrocytes, SYBR Green DNA, 72 h; series mostly up to 28.7 µM; activity, negative = inhibition: at the top concentration
# Procedure, shortened: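 Each compound contacts P. falciparum-infected red blood cells for 72 h at 37 C; lysis buffer (Tris, EDTA, saponin, Triton X, SYBR Green I) is added and fluorescence measured next morning; values normalized to controls.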
# Potency is read from the fitted curve at half-maximal effect.
SMILES,Potency,"activity, negative = inhibition"
O=C(CCCN1CCC(n2c(=O)[nH]c3ccccc32)CC1)c1ccc(F)cc1,1.41 µM (active),
Oc1ccc2[nH]cc(CCCCN3CC=C(c4ccccc4)CC3)c2c1,5.62 µM (active),
CC[C@]1(O)CC[C@H]2[C@@H]3CCC4=CCCC[C@@H]4[C@H]3CC[C@@]21C,,-27.2%
Cc1c(Cl)c(=O)oc2cc(OP(=O)(OCCCl)OCCCl)ccc12,7.94 µM (active),
CN1C(=O)CN=C(c2ccccc2)c2cc([N+](=O)[O-])ccc21,,-14%
CCCCCCCCC(=O)NCc1ccc(O)c(OC)c1,,3.63%
c1cc2c(c(N3CCNCC3)c1)OCCO2,,-9.06%
C=CCOC(Cn1ccnc1)c1ccc(Cl)cc1Cl (stereo not given),4.47 µM (active),
COc1ccc(CN2CCNCC2)c(OC)c1OC,,-15% [at 12.8 µM]
Nc1ccc(N)cc1,,-13.5%
Clc1ccc(CO/N=C(\Cn2ccnc2)c2ccc(Cl)cc2Cl)c(Cl)c1,3.98 µM (active),
C[C@]12Cc3nonc3C[C@@H]1CC[C@@H]1[C@@H]2CC[C@@]2(C)[C@H]1CC[C@]2(C)O,,-12.9%
ClC1=C(Cl)C2(Cl)C(CBr)CC1(Cl)C2(Cl)Cl (stereo not given),,-18.7%
CNC(=O)Oc1cccc2ccccc12,,-21.5%
N#Cc1nn(-c2c(Cl)cc(C(F)(F)F)cc2Cl)c(N)c1S(=O)C(F)(F)F (stereo not given),5.01 µM (active),
COC(=O)C1=CCCN(C)C1,,-1.49%
COCC(=O)N(c1c(C)cccc1C)C(C)C(=O)OC (stereo not given),,1.42%
COc1ccc(C(=O)N2CCCC2=O)cc1,,-8.66%
Oc1c(Br)cc(Br)cc1Br,,-8.61%
CC(C)(O)C(Cl)(Cl)Cl,3.16 µM (active),

# From PubChem BioAssay (NCATS)
